# Screening data as filed in PubChem.
# JMJD2A Tudor inh: qHTS Assay for Inhibitors of JMJD2A-Tudor Domain. Lysine-specific demethylase 4A (Homo sapiens), O75164. AlphaScreen JMJD2A-Tudor / H3K4me3 peptide binding. Potency, µM (highest dose often 114 µM), for the others: at the top dose activity change, negative = inhibition, hits mostly inhibitors. 390,000 compounds, 4.4% hits. AID 504339, 2011; note: % is set by controls: 0 for no effect and ±100 for the full control effect; nearly all actives have a fitted effect of over 50% in size
# BAZ2B block: qHTS Assay for Inhibitors of BAZ2B | Bromodomain adjacent to zinc finger domain protein 2B (Homo sapiens), Q9UIF8 | AlphaScreen BAZ2B-H3K14Ac peptide displacement | Potency, µM (top dose mostly 114 µM), inactives show at the top dose activity change, negative = inhibition, hits mostly inhibitors | 360,000 compounds, 4.4% hits | AID 504333, 2011; note: % is set by controls: 0 for no effect and ±100 for the full control effect; nearly all actives have a fitted effect of over 60% in size
#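 Protein-peptide AlphaScreen: BAZ2B 50 nM, b-H3K14Ac 50 nM, 1x PBS pH 7.4 + 0.01% Tween-20. Preincubation 30 min RT; cpd 30 min RT (top 110 uM); beads 20 min RT, light-protected.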
# HP1b binding inh: HTS for Inhibitors of HP1-beta Chromodomain Interactions with Methylated Histone Tails. Chromobox protein homolog 1 (Homo sapiens), P83916. AlphaScreen HP1-beta / biotin-H3K9me3 peptide binding. Potency, µM (titrated, usually from 114 µM), without a hit: at the highest dose activity change, negative = inhibition, hits mostly inhibitors. 390,000 compounds, 0.56% hits. AID 540317, 2011; note: nearly all actives have a fitted effect of over 70% in size
#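 Compound inhibition of the preformed complex between 50 nM HP1-beta and 50 nM biotinylated H3K9me3 peptide was read by AlphaScreen. Buffer was PBS pH 7.4 with 0.01% Tween-20. Incubations ran 30 min at room temperature, with 10 ug/mL donor/acceptor beads.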
# L3MBTL1 inh: qHTS Assay for the Inhibitors of L3MBTL1 | Lethal(3)malignant brain tumor-like protein 1 (Homo sapiens), Q9Y468 | AlphaScreen L3MBTL1–H3K9me1 peptide binding | Potency, µM (top dose mostly 57.1 µM), for the others: top-dose activity, negative = inhibition, hits mostly inhibitors | 230,000 compounds, 0.66% hits | AID 485360, 2010; note: % is set by controls: 0 for no effect and ±100 for the full control effect; nearly all actives have a fitted effect of over 60% in size
# Target sequence (Q9Y468 whole entry, looked up): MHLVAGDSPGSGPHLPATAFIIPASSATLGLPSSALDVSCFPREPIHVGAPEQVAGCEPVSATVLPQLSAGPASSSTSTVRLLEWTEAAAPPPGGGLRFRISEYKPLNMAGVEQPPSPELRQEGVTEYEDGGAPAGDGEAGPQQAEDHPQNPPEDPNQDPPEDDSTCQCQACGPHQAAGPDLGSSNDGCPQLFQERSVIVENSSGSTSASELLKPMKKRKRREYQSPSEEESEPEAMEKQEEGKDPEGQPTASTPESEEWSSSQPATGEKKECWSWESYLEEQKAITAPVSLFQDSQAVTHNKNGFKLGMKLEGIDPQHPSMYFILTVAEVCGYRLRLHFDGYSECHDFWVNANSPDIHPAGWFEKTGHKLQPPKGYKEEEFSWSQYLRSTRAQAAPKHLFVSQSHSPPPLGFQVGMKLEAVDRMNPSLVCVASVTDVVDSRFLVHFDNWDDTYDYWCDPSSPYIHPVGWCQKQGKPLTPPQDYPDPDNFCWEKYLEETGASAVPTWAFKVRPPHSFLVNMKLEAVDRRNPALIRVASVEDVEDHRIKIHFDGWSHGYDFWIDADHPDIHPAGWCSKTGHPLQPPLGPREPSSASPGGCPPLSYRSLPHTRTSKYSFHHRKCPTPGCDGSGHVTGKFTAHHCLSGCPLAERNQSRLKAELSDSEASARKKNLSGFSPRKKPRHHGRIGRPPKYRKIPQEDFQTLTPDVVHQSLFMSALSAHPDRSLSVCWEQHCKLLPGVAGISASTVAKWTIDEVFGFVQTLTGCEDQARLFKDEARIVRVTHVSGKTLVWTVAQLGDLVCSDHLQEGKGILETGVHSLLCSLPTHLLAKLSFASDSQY
#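 L3MBTL1 (50 nM) pre-complexed 30 min with biotinylated H3(1-15)K9me1 peptide (75 nM), then compounds added for 30 min at room temperature; AlphaScreen streptavidin donor/nickel chelate acceptor beads (10 ug/mL final) read after 30 min dark incubation.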
# G9a inh: qHTS Assay for Inhibitors of Histone Lysine Methyltransferase G9a. Potency, µM (titrated, usually from 102 µM), for inactives: at the highest dose activity, negative = inhibition, usual class: inhibitors. 350,000 compounds, 8.8% hits. AID 504332, 2011. Histone-lysine N-methyltransferase EHMT2 (Homo sapiens), Q96KQ7. G9a H3K9 monomethylation, AlphaScreen, 2 h; note: % is set by controls: 0 for no effect and ±100 for the full control effect; nearly all actives have a fitted effect of over 75% in size
#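 Compounds were preincubated with 20 nM G9a for 15 min, after which biotinylated H3K9 peptide (500 nM) and SAM (20 uM) started a 2 h room-temperature reaction. Monomethylated product was quantified by antibody-based AlphaScreen chemiluminescence.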
# * marks the source's active call; other numbers are inactive results; ? = inconclusive; . = no result shown; [ ] = another dose, or the depositor's remark. In the library only some 11% were active in any assay of this set; here they are far more common. Calls come from the whole dose curve; as a rule, active = well fitted inhibition curve with a large enough effect; inconclusive = small, poorly fitted or top-dose-only effect; inactive = no such curve, though single readings can be large or run the other way. Potency is the fitted concentration of half-maximal effect.
SMILES,JMJD2A Tudor inh,BAZ2B block,HP1b binding inh,L3MBTL1 inh,G9a inh
CCc1ccc(NC(=O)c2cc(C(C)=O)n3ccccc23)cc1,-5%,0%,63%,.,1%[59 µM]
O=C(O)c1ccccc1-c1ccccc1C(=O)NCc1ccco1,-35%,9%,15%,-8%,50µM*
Cc1cc(/C=N/NC(=O)C(=O)NCc2ccccn2)c(C)n1-c1cccc(Br)c1,?,50µM*,6%,-27%,50µM*
O=C(Nc1ccc(S(=O)(=O)N(Cc2ccccc2)c2ccccc2)cc1)c1ccc([N+](=O)[O-])cc1,-33%,-19%,-19%,.,?
Cc1ccccc1C(=O)Nc1cc2c(cc1N1CCCCC1)n(C)c(=O)n2C,?,25µM*,-28%,.,16µM*
CC(C)CCn1c(=O)c2cccnc2n(CC(=O)Nc2ccc(F)cc2)c1=O,-4%,-1%,43%,.,4%[59 µM]
COc1ccc(NC(=O)CSc2nc3nc(C)cc(C)n3n2)cc1,1%,-12%,-4%,.,13%
CC(=O)c1sc(NC(=O)C2CC(=O)N(Cc3ccco3)C2)nc1-c1ccccc1 (stereo unspecified),?,?,?,-21%,50µM*
Cc1ccccc1Nc1nnc(SCC(=O)c2c(N)n(C3CC3)c(=O)[nH]c2=O)s1,-9%,11%,25%,8%,10µM*
O=C(NNS(=O)(=O)c1ccc(Cl)cc1)c1cccs1,1%,?,34%,5%,4%[12.7 µM]
CCCNC(=O)[C@@H]1CCCN1C(=O)[C@@H]1Cc2ccccc2CN1,-6%,-37%,0%,.,-5%
CC(=O)c1ccc(NC(=O)CCc2c(C)nn(-c3ccc4nncn4n3)c2C)cc1,-24%,14%,11%[57 µM],.,63%[59 µM]
Cc1cc(C)n(CCN(C)C(=O)C2CCC(=O)N(CCc3cccc(F)c3)C2)n1 (stereo unspecified),4%,-3%,11%,.,.
CNc1oc(-c2cccs2)nc1C#N,-14%,-9%,27%,-5%,?
CCOc1ccc(C2c3c(oc4ccc(C)cc4c3=O)C(=O)N2CCCN(C)C)cc1OC (stereo unspecified),-18%,-2%,56%,.,1%[59 µM]
Cc1ccnc(NC(=O)c2cccc([N+](=O)[O-])c2C)c1,-3%,-16%,28%,-4%,4%
O=C1NC(=Nc2ccccc2)S/C1=C\c1ccccc1,-16%,-32%,48%,5%[2.29 µM],-2%[0.501 µM]
CC(=O)c1ccc(C2CC34CNS(=O)(=O)C3CC2O4)cc1 (stereo unspecified),79µM*,.,-23%,.,.
C#CCOCCOCCOCCNc1nc(N2CCN(C(=O)Cn3cc(CCCN=C(N)N)nn3)CC2)nc(N2CCN(C(=O)[C@H]([C@@H](C)O)n3cc(CCCCN)nn3)CC2)n1,-12%,-12%,27%,9%,7%[2.33 µM]
CC(C)OC(=O)c1cc(NC(=O)C2C3C=CC(O3)C2C(=O)O)cc(C(=O)OC(C)C)c1 (stereo unspecified),?,?,73%,.,50µM*
Cc1cc(C)n2nc(SCCCC(=O)c3ccc(F)cc3)nc2n1,-24%,-10%,12%,1%,50µM*
Cc1cccc(C(=O)NCC(=O)OC(C)C(=O)Nc2ccc(Cl)cn2)c1 (stereo unspecified),-9%,-1%,31%,21%,-33%[59 µM]
C=CCOc1c(Br)cc(/C=N/Nc2ccc(C(=O)O)cc2)cc1OCC,-27%[57.1 µM],-5%,2%,-5%,3.2µM*
CN(C)c1ccc2c(c1[N+](=O)[O-])Cc1ccccc1-2,16µM*,.,?,.,.
COc1cccc(CNC(=O)CSc2ncc(S(=O)(=O)c3ccc(C)c(Cl)c3)c(=O)[nH]2)c1,-2%,1%,28%[57 µM],.,-15%[59 µM]
SMILES,JMJD2A Tudor inh,BAZ2B block,HP1b binding inh,L3MBTL1 inh,G9a inh
CC(NC(=O)C(=O)NCCC1=CCCCC1)c1ccccc1 (stereo unspecified),-18%,7%,11%,10%,24%[59 µM]
Nc1ccccc1Sc1c[nH]c2ccccc12,?,?,-16%,.,45µM*
COc1ccc(C2CC(c3ccccc3)=NN2C(=O)COC(=O)C2CC2)cc1 (stereo unspecified),-25%,-21%,6%,-6%,-42%[59 µM]
O=C(NCCCc1ccccc1)C(=O)NCC1OCCN1S(=O)(=O)c1ccc(F)cc1 (stereo unspecified),-6%,-24%,22%,.,21%
CCCCN(CCCC)C(=S)N/N=C/c1c(C)[nH]n(-c2ccccc2)c1=O,79µM*,10µM*,3%,-8%,?
CC(=O)c1ccc(NC(=O)CSC2=NS(=O)(=O)c3cc(Cl)ccc3N2)cc1,-11%,-8%,8%,-3%,?
CCOC(=O)c1cc(S(=O)(=O)NCc2cccc(Cl)c2)[nH]n1,-30%,50µM*,12%[57 µM],.,3.5µM*
COc1ccc(S(N)(=O)=O)cc1C(=O)NCC(C)(C)N1CCOCC1,-13%,-20%,-3%,.,8%
CCN1CCCC1CN(Cc1cc2cc(C)cc(C)c2[nH]c1=O)C(=O)Nc1ccccc1OC (stereo unspecified),-13%,-11%,13%,-1%,50µM*
Cc1ccccc1OCC(=O)NCC(=O)OCC(=O)c1ccc(F)cc1,-23%[57.1 µM],.,10%[57 µM],.,.
CN1CCN(C(=O)c2ccc(CSc3ccc(Cl)cc3)cc2)CC1,-33%,-35%,-6%,-14%,?
CCCCC1CN2CCc3c([nH]c4ccccc34)C2(C)C1 (stereo unspecified),1%[57.1 µM],?,20%,-1%,79µM*
CCOC(=O)C1CCCN(C(=O)c2ccc(Cl)cc2)C1 (stereo unspecified),-4%,-10%,52%,1%,79µM*
CCOC(=O)COc1cc(C)c(Cl)cc1C(=O)c1ccn2nc(-c3ccc(OC)cc3)cc2n1,-7%,-15%,18%,.,-32%[59 µM]
O=C(c1ccco1)N1CCN(C(=O)c2cc(-c3ccccn3)nc3ccccc23)CC1,3%,.,33%,-1%,?
CCCOCc1ccc(O)c2ncccc12,56µM*,13µM*,35%,28µM*,20%[59 µM]
COc1ccc(OC)c(C2C(C(C)=O)=C(O)C(=O)N2CCC(=O)O)c1 (stereo unspecified),?,50µM*,-7%,.,?
CCOC(=O)c1cc(-c2ccc(F)cc2)n(CCC(=O)NCc2ccccc2OC)c1C,?,-32%,?,.,?
Cc1ccc2sc(N(CCCN(C)C)C(=O)CCS(=O)(=O)c3ccccc3)nc2c1C,-1%,-31%,48%,.,16µM*
Cc1ccc(Cl)cc1N1CCN(c2nc3ccccc3c3nc(-c4cccnc4)nn23)CC1,5%,2%,18%,.,?
COc1ccc(CN2CCN(S(=O)(=O)c3ccccc3)CC2)c(OC)c1OC,22µM*,.,?,.,.
CCOc1ccc(C(=O)N/N=C/c2cccc3cccnc23)cc1,79µM*,20µM*,24%,?,22%[59 µM]
